# Measured values published in publication PMC11006913.
# Changes are numbered by the printed parent chain.
# Assays:
# Assay in all cases: PBM; 200 nM protein, PBS
# Conditions in all cases: dsDNA, one strand shown
# [1] = biological target: HESX1 (Homo sapiens, UniProt Q9UBX0 95-180, R165K)
# [2] = biological target: HESX1 (Homo sapiens, UniProt Q9UBX0 95-180)
# [3] = biological target: HESX1 (Homo sapiens, UniProt Q9UBX0 95-180, P111T)
# [4] = biological target: HOXB4 (Homo sapiens, UniProt P17483 148-234)
# [5] = biological target: HOXA4 (Homo sapiens, UniProt Q00056 201-287, W262R)
# [6] = biological target: HOXA2 (Homo sapiens, UniProt O43364 129-215, R185T)
# [7] = biological target: HOXA4 (Homo sapiens, UniProt Q00056 201-287, R217L)
# [8] = biological target: HOXB4 (Homo sapiens, UniProt P17483 148-234, V174I)
# [9] = biological target: HOXA2 (Homo sapiens, UniProt O43364 129-215, R185K)
# [10] = biological target: HOXA4 (Homo sapiens, UniProt Q00056 201-287)
# [11] = biological target: VAX1 (Homo sapiens, UniProt Q5SQQ9 86-172)
# [12] = biological target: VAX1 (Homo sapiens, UniProt Q5SQQ9 86-172, T142I)
# [13] = biological target: HOXA2 (Homo sapiens, UniProt O43364 129-215, Y150S)
# [14] = biological target: HOXA4 (Homo sapiens, UniProt Q00056 201-287, W262F)
# [15] = biological target: HOXA2 (Homo sapiens, UniProt O43364 129-215)
# [16] = biological target: VAX1 (Homo sapiens, UniProt Q5SQQ9 86-172, K157R)
# [17] = biological target: T1, VENTX (Homo sapiens, UniProt O95231 78-163, R121Q)
# T1 sequence: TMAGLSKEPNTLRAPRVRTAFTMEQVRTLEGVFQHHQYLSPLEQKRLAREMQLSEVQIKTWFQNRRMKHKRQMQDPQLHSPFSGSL
# [18] = biological target: T2, VENTX (Homo sapiens, UniProt O95231 78-163)
# T2 sequence: T1 sequence with Q44R
# [19] = biological target: T3, VENTX (Homo sapiens, UniProt O95231 78-163, Y115F)
# T3 sequence: T1 sequence with Y38F, Q44R
# [20] = biological target: HOXB9 (Homo sapiens, UniProt P17482 171-250, T197M)
# Sequence of HOXB9 (P17482 171-250 T197M): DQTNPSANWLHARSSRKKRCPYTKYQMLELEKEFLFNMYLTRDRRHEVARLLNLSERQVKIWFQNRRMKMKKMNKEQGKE
# Sequence of HOXA4 (Homo sapiens, UniProt Q00056 201-287, R217L) (Q00056 201-287 R217L): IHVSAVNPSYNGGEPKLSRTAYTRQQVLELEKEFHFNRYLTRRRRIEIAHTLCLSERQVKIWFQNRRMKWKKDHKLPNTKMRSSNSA
# Sequence of HOXA2 (Homo sapiens, UniProt O43364 129-215, R185K) (O43364 129-215 R185K): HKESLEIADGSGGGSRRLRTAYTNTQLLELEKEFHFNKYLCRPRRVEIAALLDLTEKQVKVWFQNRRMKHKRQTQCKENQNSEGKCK
# Sequence of HOXA2 (Homo sapiens, UniProt O43364 129-215, R185T) (O43364 129-215 R185T): as the sequence (O43364 129-215 R185K) above, with K57T counted along it
# Sequence of HESX1 (Homo sapiens, UniProt Q9UBX0 95-180) (Q9UBX0 95-180): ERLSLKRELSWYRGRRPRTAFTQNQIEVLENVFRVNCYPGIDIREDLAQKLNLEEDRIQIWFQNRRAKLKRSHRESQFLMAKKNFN
# Sequence of HOXB4 (Homo sapiens, UniProt P17483 148-234, V174I) (P17483 148-234 V174I): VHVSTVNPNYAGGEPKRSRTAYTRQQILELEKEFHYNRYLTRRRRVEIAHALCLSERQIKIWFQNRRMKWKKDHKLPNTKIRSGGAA
# Sequence of HESX1 (Homo sapiens, UniProt Q9UBX0 95-180, R165K) (Q9UBX0 95-180 R165K): as the sequence (Q9UBX0 95-180) above, with R71K counted along it
# Sequence of VAX1 (Homo sapiens, UniProt Q5SQQ9 86-172, T142I) (Q5SQQ9 86-172 T142I): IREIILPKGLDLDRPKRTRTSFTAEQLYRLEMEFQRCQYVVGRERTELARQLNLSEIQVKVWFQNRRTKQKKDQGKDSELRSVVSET
# Sequence of HOXA4 (Homo sapiens, UniProt Q00056 201-287) (Q00056 201-287): as the sequence (Q00056 201-287 R217L) above, with L17R counted along it
# Sequence of HOXA2 (Homo sapiens, UniProt O43364 129-215) (O43364 129-215): as the sequence (O43364 129-215 R185K) above, with K57R counted along it
# Sequence of HOXA4 (Homo sapiens, UniProt Q00056 201-287, W262R) (Q00056 201-287 W262R): as the sequence (Q00056 201-287 R217L) above, with L17R, W62R counted along it
# Sequence of HOXB4 (Homo sapiens, UniProt P17483 148-234) (P17483 148-234): as the sequence (P17483 148-234 V174I) above, with I27V counted along it
# Sequence of HESX1 (Homo sapiens, UniProt Q9UBX0 95-180, P111T) (Q9UBX0 95-180 P111T): as the sequence (Q9UBX0 95-180) above, with P17T counted along it
# Sequence of VAX1 (Homo sapiens, UniProt Q5SQQ9 86-172, K157R) (Q5SQQ9 86-172 K157R): as the sequence (Q5SQQ9 86-172 T142I) above, with I57T, K72R counted along it
# Sequence of HOXA2 (Homo sapiens, UniProt O43364 129-215, Y150S) (O43364 129-215 Y150S): as the sequence (O43364 129-215 R185K) above, with Y22S, K57R counted along it
# Sequence of VAX1 (Homo sapiens, UniProt Q5SQQ9 86-172) (Q5SQQ9 86-172): as the sequence (Q5SQQ9 86-172 T142I) above, with I57T counted along it
# Sequence of HOXA4 (Homo sapiens, UniProt Q00056 201-287, W262F) (Q00056 201-287 W262F): as the sequence (Q00056 201-287 R217L) above, with L17R, W62F counted along it
sequence,measurement,setting,value
ATTAGTGC,binding signal,[1],"9.5 upbm affinity estimate (log intensity, higher = more binding, comparable within an allelic series)"
same,binding signal,[2],"9.81 upbm affinity estimate (log intensity, higher = more binding, comparable within an allelic series)"
same,binding signal,[3],"8.71 upbm affinity estimate (log intensity, higher = more binding, comparable within an allelic series)"
CTCAATTC,binding signal,[1],"7.54 upbm affinity estimate (log intensity, higher = more binding, comparable within an allelic series)"
same,binding signal,[2],"7.59 upbm affinity estimate (log intensity, higher = more binding, comparable within an allelic series)"
same,binding signal,[3],"7.26 upbm affinity estimate (log intensity, higher = more binding, comparable within an allelic series)"
GATCATTA,binding signal,[4],"13.4 upbm affinity estimate (log intensity, higher = more binding, comparable within an allelic series)"
same,binding signal,[5],"10.5 upbm affinity estimate (log intensity, higher = more binding, comparable within an allelic series)"
same,binding signal,[6],"12.5 upbm affinity estimate (log intensity, higher = more binding, comparable within an allelic series)"
same,binding signal,[7],"12.4 upbm affinity estimate (log intensity, higher = more binding, comparable within an allelic series)"
same,binding signal,[8],"14.1 upbm affinity estimate (log intensity, higher = more binding, comparable within an allelic series)"
same,binding signal,[9],"13.3 upbm affinity estimate (log intensity, higher = more binding, comparable within an allelic series)"
same,binding signal,[10],"14.1 upbm affinity estimate (log intensity, higher = more binding, comparable within an allelic series)"
same,binding signal,[11],"13 upbm affinity estimate (log intensity, higher = more binding, comparable within an allelic series)"
same,binding signal,[12],"13.1 upbm affinity estimate (log intensity, higher = more binding, comparable within an allelic series)"
same,binding signal,[13],"10.9 upbm affinity estimate (log intensity, higher = more binding, comparable within an allelic series)"
same,binding signal,[14],"11.9 upbm affinity estimate (log intensity, higher = more binding, comparable within an allelic series)"
same,binding signal,[15],"12.6 upbm affinity estimate (log intensity, higher = more binding, comparable within an allelic series)"
same,binding signal,[16],"13 upbm affinity estimate (log intensity, higher = more binding, comparable within an allelic series)"
TATCAATA,binding signal,[1],"7.76 upbm affinity estimate (log intensity, higher = more binding, comparable within an allelic series)"
same,binding signal,[2],"7.98 upbm affinity estimate (log intensity, higher = more binding, comparable within an allelic series)"
same,binding signal,[3],"7.63 upbm affinity estimate (log intensity, higher = more binding, comparable within an allelic series)"
GCCGCCGC,binding signal,[4],"7.18 upbm affinity estimate (log intensity, higher = more binding, comparable within an allelic series)"
same,binding signal,[17],"7.93 upbm affinity estimate (log intensity, higher = more binding, comparable within an allelic series)"
same,binding signal,[5],"9.6 upbm affinity estimate (log intensity, higher = more binding, comparable within an allelic series)"
same,binding signal,[18],"7.88 upbm affinity estimate (log intensity, higher = more binding, comparable within an allelic series)"
same,binding signal,[19],"7.83 upbm affinity estimate (log intensity, higher = more binding, comparable within an allelic series)"
same,binding signal,[6],"6.96 upbm affinity estimate (log intensity, higher = more binding, comparable within an allelic series)"
same,binding signal,[7],"9.61 upbm affinity estimate (log intensity, higher = more binding, comparable within an allelic series)"
same,binding signal,[8],"7.39 upbm affinity estimate (log intensity, higher = more binding, comparable within an allelic series)"
same,binding signal,[9],"9.77 upbm affinity estimate (log intensity, higher = more binding, comparable within an allelic series)"
same,binding signal,[10],"9.67 upbm affinity estimate (log intensity, higher = more binding, comparable within an allelic series)"
same,binding signal,[13],"10.3 upbm affinity estimate (log intensity, higher = more binding, comparable within an allelic series)"
same,binding signal,[14],"9.69 upbm affinity estimate (log intensity, higher = more binding, comparable within an allelic series)"
same,binding signal,[15],"6.9 upbm affinity estimate (log intensity, higher = more binding, comparable within an allelic series)"
CCATTAAG,binding signal,[4],"13 upbm affinity estimate (log intensity, higher = more binding, comparable within an allelic series)"
same,binding signal,[17],"11.8 upbm affinity estimate (log intensity, higher = more binding, comparable within an allelic series)"
same,binding signal,[5],"10.5 upbm affinity estimate (log intensity, higher = more binding, comparable within an allelic series)"
same,binding signal,[18],"12.3 upbm affinity estimate (log intensity, higher = more binding, comparable within an allelic series)"
same,binding signal,[19],"11.5 upbm affinity estimate (log intensity, higher = more binding, comparable within an allelic series)"
same,binding signal,[7],"11.8 upbm affinity estimate (log intensity, higher = more binding, comparable within an allelic series)"
same,binding signal,[8],"13.6 upbm affinity estimate (log intensity, higher = more binding, comparable within an allelic series)"
same,binding signal,[10],"13.7 upbm affinity estimate (log intensity, higher = more binding, comparable within an allelic series)"
same,binding signal,[14],"11.3 upbm affinity estimate (log intensity, higher = more binding, comparable within an allelic series)"
CGGTTCCC,binding signal,[4],"7.65 upbm affinity estimate (log intensity, higher = more binding, comparable within an allelic series)"
same,binding signal,[20],"8.58 upbm affinity estimate (log intensity, higher = more binding, comparable within an allelic series)"
same,binding signal,[8],"7.57 upbm affinity estimate (log intensity, higher = more binding, comparable within an allelic series)"
GACCAGGC,binding signal,[4],"7.9 upbm affinity estimate (log intensity, higher = more binding, comparable within an allelic series)"
same,binding signal,[17],"8.15 upbm affinity estimate (log intensity, higher = more binding, comparable within an allelic series)"
same,binding signal,[20],"8.29 upbm affinity estimate (log intensity, higher = more binding, comparable within an allelic series)"
same,binding signal,[18],"8.13 upbm affinity estimate (log intensity, higher = more binding, comparable within an allelic series)"
same,binding signal,[19],"8.13 upbm affinity estimate (log intensity, higher = more binding, comparable within an allelic series)"
same,binding signal,[8],"7.99 upbm affinity estimate (log intensity, higher = more binding, comparable within an allelic series)"
TCCATTAA,binding signal,[4],"13 upbm affinity estimate (log intensity, higher = more binding, comparable within an allelic series)"
same,binding signal,[17],"11.7 upbm affinity estimate (log intensity, higher = more binding, comparable within an allelic series)"
same,binding signal,[20],"9.97 upbm affinity estimate (log intensity, higher = more binding, comparable within an allelic series)"
same,binding signal,[5],"10.5 upbm affinity estimate (log intensity, higher = more binding, comparable within an allelic series)"
same,binding signal,[7],"11.9 upbm affinity estimate (log intensity, higher = more binding, comparable within an allelic series)"
same,binding signal,[8],"13.6 upbm affinity estimate (log intensity, higher = more binding, comparable within an allelic series)"
same,binding signal,[10],"13.7 upbm affinity estimate (log intensity, higher = more binding, comparable within an allelic series)"
same,binding signal,[11],"12.8 upbm affinity estimate (log intensity, higher = more binding, comparable within an allelic series)"
same,binding signal,[12],"12.2 upbm affinity estimate (log intensity, higher = more binding, comparable within an allelic series)"
same,binding signal,[14],"11.4 upbm affinity estimate (log intensity, higher = more binding, comparable within an allelic series)"
same,binding signal,[16],"12.2 upbm affinity estimate (log intensity, higher = more binding, comparable within an allelic series)"
ATCATTAG,binding signal,[4],"13.5 upbm affinity estimate (log intensity, higher = more binding, comparable within an allelic series)"
same,binding signal,[17],"11.7 upbm affinity estimate (log intensity, higher = more binding, comparable within an allelic series)"
same,binding signal,[5],"10.6 upbm affinity estimate (log intensity, higher = more binding, comparable within an allelic series)"
same,binding signal,[18],"12.5 upbm affinity estimate (log intensity, higher = more binding, comparable within an allelic series)"
same,binding signal,[19],"11.8 upbm affinity estimate (log intensity, higher = more binding, comparable within an allelic series)"
same,binding signal,[6],"12.9 upbm affinity estimate (log intensity, higher = more binding, comparable within an allelic series)"
same,binding signal,[7],"12.3 upbm affinity estimate (log intensity, higher = more binding, comparable within an allelic series)"
same,binding signal,[8],"14.2 upbm affinity estimate (log intensity, higher = more binding, comparable within an allelic series)"
same,binding signal,[9],"13.6 upbm affinity estimate (log intensity, higher = more binding, comparable within an allelic series)"
same,binding signal,[10],"14.1 upbm affinity estimate (log intensity, higher = more binding, comparable within an allelic series)"
same,binding signal,[11],"13.2 upbm affinity estimate (log intensity, higher = more binding, comparable within an allelic series)"
same,binding signal,[12],"13.1 upbm affinity estimate (log intensity, higher = more binding, comparable within an allelic series)"
same,binding signal,[13],"10.9 upbm affinity estimate (log intensity, higher = more binding, comparable within an allelic series)"
same,binding signal,[14],"12 upbm affinity estimate (log intensity, higher = more binding, comparable within an allelic series)"
same,binding signal,[15],"12.7 upbm affinity estimate (log intensity, higher = more binding, comparable within an allelic series)"
same,binding signal,[16],"13.1 upbm affinity estimate (log intensity, higher = more binding, comparable within an allelic series)"
CGGGCTAG,binding signal,[4],"7.46 upbm affinity estimate (log intensity, higher = more binding, comparable within an allelic series)"
same,binding signal,[17],"7.92 upbm affinity estimate (log intensity, higher = more binding, comparable within an allelic series)"
same,binding signal,[18],"7.75 upbm affinity estimate (log intensity, higher = more binding, comparable within an allelic series)"
same,binding signal,[19],"7.71 upbm affinity estimate (log intensity, higher = more binding, comparable within an allelic series)"
same,binding signal,[8],"7.53 upbm affinity estimate (log intensity, higher = more binding, comparable within an allelic series)"
CGCCGCCG,binding signal,[4],"8.06 upbm affinity estimate (log intensity, higher = more binding, comparable within an allelic series)"
same,binding signal,[17],"8.02 upbm affinity estimate (log intensity, higher = more binding, comparable within an allelic series)"
same,binding signal,[18],"8.3 upbm affinity estimate (log intensity, higher = more binding, comparable within an allelic series)"
same,binding signal,[19],"8.17 upbm affinity estimate (log intensity, higher = more binding, comparable within an allelic series)"
same,binding signal,[8],"7.89 upbm affinity estimate (log intensity, higher = more binding, comparable within an allelic series)"
same,binding signal,[11],"7.38 upbm affinity estimate (log intensity, higher = more binding, comparable within an allelic series)"
same,binding signal,[12],"7.39 upbm affinity estimate (log intensity, higher = more binding, comparable within an allelic series)"
same,binding signal,[16],"7.32 upbm affinity estimate (log intensity, higher = more binding, comparable within an allelic series)"
CGTGCCTC,binding signal,[4],"7.37 upbm affinity estimate (log intensity, higher = more binding, comparable within an allelic series)"
same,binding signal,[20],"8.3 upbm affinity estimate (log intensity, higher = more binding, comparable within an allelic series)"
same,binding signal,[8],"7.39 upbm affinity estimate (log intensity, higher = more binding, comparable within an allelic series)"
